MITF TRPM1 inh = inhibitors of MITF-dependent TRPM1 promoter reporter, primary screen, cell-based, SK-MEL-5, single point, luciferase; SK-MEL-5 TRPM1 promoter luciferase, 24 h; inhibition, % at 12.5 µM; actives 0.83% (n = 330,000); AID 488899, 2010;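 active = mean inhibition across replicates of 60% or more, whatever share of single replicates reaches that level; inconclusive = some that reach 60%, reason not given; inactive = mean inhibition across replicates below 60%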
aSyn UTR inh = MLPCN primary screen, SNCA 5' untranslated region; alpha-synuclein 5'UTR reporter, inhibitor activity; actives 0.82% (n = 300,000); inhibition, % (tested at 7.5 µM); in the data active = inhibition above about 60%; inconclusive = no clear call, values can overlap the other calls;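 also: H4 neuroglioblastoma cells stably carrying SNCA 5'UTR luciferase fusion; 0% = DMSO wells and 100% = positive control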
Shn3 3UTR inh = reduction of Shn3 3'UTR firefly luciferase signal, primary screen, Schnurri-3 inhibitor project, cell-based, Clone20 osteoblasts, set 2; Clone20 osteoblast Shn3 3'UTR firefly luciferase, 24 h; inhibition, % at 12.5 µM; actives 0.52% (n = 360,000);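 active = mean inhibition of at least 75% with every replicate also reaching 75%; inconclusive = mean inhibition at least 75% but some replicate below; inactive = mean inhibition below 75%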;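 also: 0% = median of neutral control wells and 100% = pilot-screen positive control compound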
EBV LMP1 NFkB = EBV LMP1-driven NF-kappaB luciferase reporter inhibitors, primary screen, cell-based, luminescence, single point; LMP1-induced NF-kappaB luciferase reporter cells; inhibition, % at 12.5 µM; actives 0.69% (n = 350,000); in the data active = inhibition above about 41%; inconclusive = no clear call, values can overlap the other calls;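 also: 0% = neutral control wells and 100% = reference inhibitor control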
PAX8 reporter = inhibitors of PAX8-driven TPO luciferase reporter, primary screen, RMG-I cells, single concentration; SteadyGlo, 24 h; inhibition, % at 12.6 µM; actives 1.2% (n = 360,000);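 active = mean replicate inhibition at least 60% with every replicate also reaching 60%; inconclusive = only one of the two criteria is met; inactive = mean below 60% and not all replicates reaching 60%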;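 also: luciferase light reporting Pax8 driven TPO promoter activity; plate controls were median of neutral control wells for no effect and mitoxantrone controls for full effect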
* hit, by the source's call; u = inconclusive; x = no result given; ! = a repeat was not active. The list is not random: actives were taken first. Their share in the collection is about 2.1%.

SMILES	MITF TRPM1 inh	aSyn UTR inh	Shn3 3UTR inh	EBV LMP1 NFkB	PAX8 reporter
CCN(C(=O)COC(=O)c1cc(-c2ccccc2)nc2c1c(C)nn2-c1ccc(C)cc1)C1CCS(=O)(=O)C1 (stereo not drawn)	4	1	3	-5	22
CC(C)=CCc1c(O)ccc2c1OC(c1ccc(O)c(O)c1)CC2=O (stereo not drawn)	71*	35	22	-8	x
CCC(Sc1ccc2nnc(CCNS(=O)(=O)c3ccc(OC)cc3)n2n1)C(=O)OC (stereo not drawn)	8	8	-9	-4	13
O=c1c2ccccc2ncn1-c1cccc(Cl)c1	-5	-2	6	1	x
Cn1c(/C=C/c2ccccc2)nc2ccccc21	47	39	-17	47*	79*
COc1cc2c(cc1OC)-c1c(OC)c(OC)cc3ccnc(c13)C2=O	6	110*	-23	3	-8
CC1(C)Cc2c(sc(NC(=O)c3ccc4ncsc4c3)c2C(N)=O)C(C)(C)N1	78*	-38	-48	3	-47
Cc1ccc(NC(=O)CN(C)C(=O)Cn2ncc(Cl)c(Cl)c2=O)cc1	90*	82*	71	88*	93*
CCCCCCCCN1C(=O)[C@H](CC(=O)N2CCCCC2)C[C@@]2(C(=O)OCC)CCCC=C12	x	x	x	x	-5
Cn1nnnc1Sc1ncnc2scc(-c3ccc(F)cc3)c12	83*	-89	93*	71*	108*
O=C(Nc1cccc(F)c1)N1C[C@@H]2N[C@H](C1)C2c1ccc(-c2ccc(F)cc2)cc1 (stereo partly drawn)	x	x	x	x	86*!
CCN(CC)CCN1C(=O)C(=O)/C(=C(/O)c2c(C)[nH]c(C(=O)OC)c2C)C1c1cccc(OC)c1 (stereo not drawn)	6	-14	0	1	15
Cc1ccc(CN2CCC(c3nc4ccc(Cl)cc4[nH]3)CC2)cc1	10	18	-8	4	x
Cc1ccc(NS(=O)(=O)c2cc(NC(=O)c3cc4c(s3)CCCC4)ccc2C)c(C)c1	1	-36	-1	-14	-4
O=C(O)CSc1nnc(-c2ccccc2)c(-c2ccccc2)n1	-2	-4	-1	-6	-5
CC(C)(C)C(=O)Nc1nnc(SCC(=O)Nc2ccc3c(c2)OCO3)s1	-6	24	19	46*	14
COc1ccc2c3c(n(C)c2c1)[C@H](CO)N(C(=O)c1ccc(F)cc1)CC31CCN(C(=O)Nc2ccc(F)cc2)CC1	x	x	x	x	16
O=C(Nc1ccc(Cl)cc1)c1ccco1	-42	-131	-18	57*	-136
Cc1ccc2ccc(C(Nc3ccccc3)c3ccccc3)c(O)c2n1 (stereo not drawn)	x	x	x	x	70*
CC(C)(C)C(=O)Cn1ncc(N2CCOCC2)c(Br)c1=O	-17	-31	-2	-13	-19
C[C@H](CO)N1C[C@H](C)[C@H](CN(C)Cc2ccc(C(=O)O)cc2)OCCCC[C@H](C)Oc2ccc(NS(=O)(=O)c3ccc(Cl)cc3)cc2C1=O	x	x	x	x	-36

Compound activity: PubChem, Broad Institute
